From PubChem
An excerpt weighted towards active compounds, which were near 8.7% of everything screened.
Cav3 T inh: blocks human Cav3.2 T-type calcium channel; O95180; Cav3.2-expressing cells, Fluo-4 calcium fluorescence FDSS; hits give low values; B-score at 10 µM; hit rate 4% among 100,000; AID 449739;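 active = single-dose well whose peak fluorescence ratio is a statistical outlier from its plate by either plate-standardised score or position-corrected B-score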
Smad3 inh: inhibitors of human Smad3 transcription factor binding; hit rate 0.29% among 88,000; inhibition, % at 25 µM; P84022; AID 630; TR-FRET Smad3/Dy647-FoxH1 peptide binding, europium anti-His;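 active = compounds that reduce the energy-transfer binding signal between the protein and its labelled peptide by more than half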;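 note: 0% = Smad3 plus labelled peptide maximal FRET and 100% = peptide-only background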
TNAP act DEA: activates human TNAP at intermediate phosphate acceptor concentration | 64,000 tested, under 10 active | AID 813 | purified TNAP, CDP-star luminescence, 100 mM DEA, 30 min; hits give high values; scale: 0 levamisole-inhibited, 1 vehicle-only enzyme | P05186 | activation factor at 20 µM;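 active = activation factor of at least 2 at 20 µM, relative to controls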
Target sequence (P05186 whole entry, looked up): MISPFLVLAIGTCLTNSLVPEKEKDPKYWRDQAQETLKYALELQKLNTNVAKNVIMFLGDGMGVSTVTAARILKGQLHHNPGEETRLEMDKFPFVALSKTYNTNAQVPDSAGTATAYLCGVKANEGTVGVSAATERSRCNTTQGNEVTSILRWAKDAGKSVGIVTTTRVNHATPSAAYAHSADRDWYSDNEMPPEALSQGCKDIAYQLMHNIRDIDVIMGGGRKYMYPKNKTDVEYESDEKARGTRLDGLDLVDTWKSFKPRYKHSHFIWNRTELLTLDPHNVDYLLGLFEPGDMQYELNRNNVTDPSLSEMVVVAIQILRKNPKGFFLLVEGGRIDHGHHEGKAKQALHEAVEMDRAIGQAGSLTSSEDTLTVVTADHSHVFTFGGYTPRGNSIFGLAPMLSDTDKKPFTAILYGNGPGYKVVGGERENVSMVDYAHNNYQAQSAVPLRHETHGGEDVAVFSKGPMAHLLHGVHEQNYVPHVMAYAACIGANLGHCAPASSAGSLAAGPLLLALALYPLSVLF
hDAT+cocaine: changed human dopamine transporter uptake under cocaine IC80 | LLC-PK1 hDAT cells, [14C]-dopamine uptake with cocaine IC80; actives deviate in either direction | Q01959 | B-score at 10 µM | AID 449768 | hit rate 1.3% among 110,000;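 active = Z score or B-score, a plate-position-corrected score, falls beyond the plate's 99.7% confidence bounds, in either direction; inactive = both scores lie inside the 99.7% bounds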;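 note: scored against the spread of the other compound wells on the same plate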
PostGolgi yeast: growth inhibition of a yeast mutant, post-Golgi transport screen | post-Golgi transport phenotypic cell assay | inhibition, % at 10 µM | hit rate 0.9% among 98,000 | AID 739;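 note: yeast cells grown in 1536-well plates; yeast grown about 18 h at 30C before absorbance read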
PostGolgi ctrl: inhibits growth of the yeast control strain. efflux-deficient yeast background strain, growth absorbance A615, 16 h. inhibition, % at 10 µM. hit rate 5% among 98,000. AID 738
Starred values were filed as active, the others as inactive; x = no result shown. Cut-off read from the data, not from the text of the source, unless noted: active = inhibition above about 30%; inactive = the rest.

SMILES	Cav3 T inh	Smad3 inh	TNAP act DEA	hDAT+cocaine	PostGolgi yeast	PostGolgi ctrl
O=C(Nc1ccn(Cc2ccccc2F)n1)c1ccc(COc2cc(Cl)ccc2Cl)o1	-4.9*	x	x	0.29	1	13
CC(C)(C)c1cc(NC(=O)COc2ccc(Br)cc2)n(-c2ccccc2)n1	-3	x	x	0.29	4	37*
O=C1NCCC12C(=O)Nc1ccccc12 (configuration not stated)	0.016	x	x	-0.24	x	x
O=C(Nc1nnc(C2CC2)s1)c1ccc(S(=O)(=O)c2ccccc2)cc1	0.31	5	x	0.92	13	8
COC(=O)C1=CN(CCCN2CCCC2=O)C=C(C(=O)OC)C1c1ccccc1C(F)(F)F	0.8	10	1.4	-0.72	36*	3
O=c1cc(O)c2c(=O)n(-c3ccccc3)c3ccccc3c2o1	2.3	15	1	1.9	-3	5
O=C(NCC1CCCO1)C(c1cccnc1)N(C(=O)Cc1cccs1)c1ccccc1 (configuration not stated)	2.1	x	x	-0.026	2	-3
Cc1cc(C)cc(C(=O)NC(CC(N)=O)c2ccc(NC3CCCCCC3)c([N+](=O)[O-])c2)c1 (configuration not stated)	0.033	x	x	-0.61	x	x
CCc1ncc(C)nc1CC	-0.29	x	x	-0.86	x	x
CC(C)(C)N1CC(c2nc3ccccc3n2CCOc2ccccc2)CC1=O (configuration not stated)	-3.9*	-9	x	1.2	8	-2
COc1ccc2nc(Nc3nc(C)c(CCC(C)C)c(=O)[nH]3)nc(C)c2c1	-5.4*	-18	1	0.62	-1	31*
CCS(=O)(=O)NC(C)C(c1cccs1)N1CCN(c2ccc(OC)cc2)CC1 (configuration not stated)	0.19	x	x	0.59	x	x
O=C(O)c1cc(NCc2ccc3c(c2)OCO3)ccc1N1CCOCC1	0.51	-4	0.9	-0.096	32*	-2
OCCCc1nc2n(n1)C(c1ccccc1)C=C(c1ccccc1)N2 (configuration not stated)	-0.74	-6	0.9	0.026	0	-7
N#CC(C(=O)C1CCCCC1)c1nc2ccccc2[nH]1 (configuration not stated)	0.038	14	0.8	0.061	-4	47*
COCCn1nnnc1C(C(C)C)N1CCOCC1 (configuration not stated)	-0.011	8	1	-0.097	5	40*
O=C(CSc1nnc(-c2c[nH]c3ccccc23)o1)N(Cc1ccccc1)c1ccc(F)cc1	-2.5	-7	0.9	2.5	-5	53*
CCn1c(COc2cccc(C)c2)nc2ccccc21	-4*	-2	x	1.3	x	x
CCc1nc2sc3ccccc3c(=O)c2c(=O)n1Cc1ccco1	-0.094	10	0.8	-7.3*	8	9
NC(=O)CC(NC(=O)c1ccc(Br)cc1)c1ccc(NCc2ccc(F)c(F)c2)c([N+](=O)[O-])c1 (configuration not stated)	-0.7	x	x	0.79	x	x
CCOc1ccc(N2C(=O)CC(N3CCC(NC(=O)Nc4ccccc4)CC3)C2=O)cc1 (configuration not stated)	1.4	9	0.9	-2*	2	12
Cc1ccc(NC(=O)N(Cc2ccc3c(c2)OCO3)Cc2cc3cc4c(cc3[nH]c2=O)OCCO4)cc1	-0.83	-6	0.9	-0.5	24	56*
CCOC(=O)c1c(NC(=O)Nc2cccc(Cl)c2)sc(C)c1C	-0.36	-3	x	0.0071	-5	-3
O=C(c1ccc(Cl)cc1)N1CCC(O)(CSc2ccc(Cl)cc2)CC1	-6.5*	x	x	0.59	-4	45*
CC(C)Sc1oc(-c2ccco2)nc1S(=O)(=O)c1ccccc1	-3.4	x	x	0.056	-6	41*
SMILES	Cav3 T inh	Smad3 inh	TNAP act DEA	hDAT+cocaine	PostGolgi yeast	PostGolgi ctrl
CCC1(C)Cc2c(sc3c2c2ncnn2c2nnc(SCC(=O)NCc4ccco4)n32)CO1 (configuration not stated)	3.7*	15	1	-0.0049	-6	6
O=C(C1CCC1)N1CCc2cc(S(=O)(=O)NCCN3CCN(c4ccccc4F)CC3)ccc21	-3.2	-5	0.9	0.65	-1	38*
CCCCOCCCNC(=O)Cc1cccs1	-1.9	-3	0.9	0.39	1	13
CCOc1ccc(CN(C)CC(=O)c2c(N)n(Cc3ccccc3)c(=O)n(CC)c2=O)cc1OC	1.2	7	x	1.4	7	12
Cc1ccc(C)c(OCCCC(=O)Nc2nccs2)c1	-4.6*	0	x	-1.2	6	18
Cc1onc(-c2ccccc2Cl)c1C(=O)N1CCc2ccccc21	-0.25	-3	0.9	-0.63	-2	34*
C=CCn1c(CSc2nc3ccccc3s2)nnc1SCC(=O)NCc1cccnc1	0.79	2	x	0.42	x	x
